# Values joined by “and” are separate entries in the source; they are usually repeats but may differ in a detail not shown here. Identical values can stand only once. A structure can be active in one record and inactive in another. Active and inactive are the calls of the source.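 The calls were made as follows, unless noted: active = mean z-score across replicates of 1.96 or higher in either the MELAS or the Rieske mutant cell line; inactive = the rest.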
# Experiments:
# [1] = hESC survival regulators, cell-based (AID 493140; call rule not given here;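 also: cells exposed to compounds for four days before counting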); conditions: human embryonic stem cell survival screen; stronger effect = higher value
# [2] = liver-stage malaria parasite growth inhibition, primary screen, cell-based, HepG2, luciferase luminescence, HepG2 viability (AID 624349; in the data active = parasite load remaining mostly below about 12%, no sharp cut-off; inactive = mostly above about 10%;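 also: 100% = mean of DMSO negative control wells on the same plate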); conditions: P. berghei liver stage in HepG2, luciferase luminescence, concentration not given here; parasite load remaining: stronger effect = lower value; viability: measured here: HepG2 viability without parasites
# [3] = stimulators of nuclear beta-catenin in C2C12, primary screen, imaging, WNT3A-conditioned medium, mouse C2C12, NPC library (AID 1117326; in the data active = nuclear beta-catenin stimulation mostly above about 4.2%, no sharp cut-off; inactive = mostly below about 10%); conditions: stronger effect = higher value
# [4] = stimulators of insulin release from INS-1E, primary screen, cell-based, 5 mM glucose, NPC library (AID 1117329;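 active = compound raises insulin release from rat beta cells at 5 mM glucose, no numeric limit stated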); conditions: rat INS-1E insulin secretion, at 10 µM, stronger effect = higher value
# [5] = growth inhibition of GSK3B-pretreated HCT116 cells – cell-based, CellTiter-Glo, 0.2 to 20 µM (AID 1117336;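 active = compounds lowering colon cancer cell viability after pretreatment blocking the GSK3B kinase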); conditions: HCT116 viability after GSK3B inhibitor, at 20 µM, stronger effect = higher value
# [6] = inhibition of endothelial tube formation, primary screen, imaging, VEGF stimulated, CD31 staining, tube area, NPC library (AID 1117340;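 active = compound that reduces growth-factor-driven endothelial tube area in a mixed cell culture, no cutoff stated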); conditions: VEGF-stimulated ADSC/ECFC co-culture, at 10 µM, stronger effect = higher value
# [7] = glucagon-like peptide 1 release enhancers, primary assay, NCI-H716 cell line, NPC library (AID 1117341;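 active = compound raises GLP1 secretion from the human gut endocrine cells, with no numeric limit stated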); conditions: NCI-H716 cells, at 10 µM, stronger effect = higher value
# [8] = HCT116 colon cancer cell growth inhibition, primary screen, CellTiter-Glo luminescence, NPC library (AID 1117342;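 active = compounds that lower survival of HCT116 colon cancer cells in the luminescence readout, no numeric limit stated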); conditions: at 20 µM (top of the series)
# [9] = CellTiter-Glo luminescent readout of SW480 viability loss, NPC library primary (AID 1117343;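 active = compounds that lower viability of the colon cancer cells in the luminescence readout, with no numeric limit stated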); conditions: CellTiter-Glo luminescence; at 20 µM (top of the series) unless noted
# [10] = decreased DLD-1 cellular survival, CellTiter-Glo luminescent readout, NPC compound collection, primary HTS (AID 1117346;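 active = compounds that lower survival of DLD-1 colon cancer cells in the luminescence readout, no cutoff given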); conditions: DLD-1 viability, CellTiter-Glo luminescence; at 20 µM (top of the series)
# [11] = sensitizers of A549 cells to miR-34 induction, primary screen, imaging, A549 dox-inducible miR-34, nuclei and caspase counts (AID 1347080;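 active = compounds whose cell count with miR-34 switched on is under 0.7 times the count with it off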); conditions: A549 miR-34 inducible, Hoechst nuclei count, 48 h
# [12] = survival rescue of mitochondrial mutant cells in low glucose, primary screen, MELAS cybrids, Rieske KO mouse fibroblasts, CellTiter-Glo (AID 1508586);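 also: z relative to plate mean and SD of compound and empty wells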
# [13] = target: NAD(+) hydrolase SARM1 (Homo sapiens) (UniProt Q6SZW1); assay: SARM1 TIR NADase inhibitors, cell lysate, NAD-Glo luminescence (AID 1508614;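 active = compound whose remaining NAD level is above about 45 nM, limit read from the data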;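 also: higher remaining NAD means stronger inhibition of SARM1 NADase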); conditions: SAM-TIR HEK293T lysate NADase, at 1 µM, stronger effect = higher value
# NAD(+) hydrolase SARM1 (Homo sapiens), sequence (Q6SZW1 whole entry, looked up, the tested form may be a part): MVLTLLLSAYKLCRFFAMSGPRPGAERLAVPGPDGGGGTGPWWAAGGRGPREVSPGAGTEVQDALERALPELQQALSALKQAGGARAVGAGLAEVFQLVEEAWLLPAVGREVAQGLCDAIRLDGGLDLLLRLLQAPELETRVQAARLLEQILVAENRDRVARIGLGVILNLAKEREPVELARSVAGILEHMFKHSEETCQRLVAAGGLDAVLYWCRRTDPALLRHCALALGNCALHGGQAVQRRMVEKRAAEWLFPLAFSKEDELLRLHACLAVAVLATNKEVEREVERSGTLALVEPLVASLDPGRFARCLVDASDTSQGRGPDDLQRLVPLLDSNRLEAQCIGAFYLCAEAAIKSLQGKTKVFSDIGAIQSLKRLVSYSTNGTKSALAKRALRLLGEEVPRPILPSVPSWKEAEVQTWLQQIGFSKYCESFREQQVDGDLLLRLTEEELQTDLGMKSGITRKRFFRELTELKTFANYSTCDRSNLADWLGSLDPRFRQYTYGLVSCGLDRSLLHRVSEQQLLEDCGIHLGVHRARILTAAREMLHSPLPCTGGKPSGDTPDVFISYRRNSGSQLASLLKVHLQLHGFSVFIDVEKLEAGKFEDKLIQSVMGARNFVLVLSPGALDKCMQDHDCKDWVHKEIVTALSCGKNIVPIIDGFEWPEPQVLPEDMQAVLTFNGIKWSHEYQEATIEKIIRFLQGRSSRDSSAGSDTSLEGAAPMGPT
# [14] = target: Mitogen-activated protein kinase 7 (Homo sapiens) (UniProt Q13164); assay: ERK5 transactivation activators in reporter cells, primary screen, cell-based, HTS (AID 1508626;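 active = luciferase signal above three times the same-plate solvent-only control wells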;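 also: luciferase driven by Gal4-ERK5 fusion binding five Gal4 sites before minimal TATA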); conditions: HeLa Gal4-ERK5 transactivation, 18 h, at 5 µM, stronger effect = higher value
# Mitogen-activated protein kinase 7 (Homo sapiens), sequence (Q13164 whole entry, looked up, the tested form may be a part): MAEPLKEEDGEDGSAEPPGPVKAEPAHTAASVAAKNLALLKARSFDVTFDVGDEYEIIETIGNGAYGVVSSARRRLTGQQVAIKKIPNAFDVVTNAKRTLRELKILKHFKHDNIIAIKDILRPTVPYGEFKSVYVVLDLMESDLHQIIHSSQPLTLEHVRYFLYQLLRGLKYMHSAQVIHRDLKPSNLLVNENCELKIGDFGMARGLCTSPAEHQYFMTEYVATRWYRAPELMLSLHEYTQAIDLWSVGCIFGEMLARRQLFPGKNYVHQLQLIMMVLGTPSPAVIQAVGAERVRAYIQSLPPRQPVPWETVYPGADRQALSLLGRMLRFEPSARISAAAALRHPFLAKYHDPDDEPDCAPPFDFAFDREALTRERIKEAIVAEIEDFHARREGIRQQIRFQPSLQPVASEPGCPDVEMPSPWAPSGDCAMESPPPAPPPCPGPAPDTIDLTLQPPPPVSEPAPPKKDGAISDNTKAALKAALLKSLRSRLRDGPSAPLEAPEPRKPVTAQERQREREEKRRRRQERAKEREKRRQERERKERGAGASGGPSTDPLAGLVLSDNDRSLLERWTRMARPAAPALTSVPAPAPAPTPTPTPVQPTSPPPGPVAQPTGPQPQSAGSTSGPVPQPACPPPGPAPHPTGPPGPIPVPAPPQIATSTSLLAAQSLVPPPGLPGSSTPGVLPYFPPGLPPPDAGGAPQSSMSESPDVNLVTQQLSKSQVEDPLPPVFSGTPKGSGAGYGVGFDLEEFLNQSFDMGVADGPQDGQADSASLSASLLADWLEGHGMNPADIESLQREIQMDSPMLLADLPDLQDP
# [15] = viability rescue of complex I mutant cybrids, primary screen, cell-based, galactose medium, ATP luminescence (AID 1645843;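 active = z-score of at least 1.8 in each of two replicates, scored against plate mean and spread of sample wells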;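 also: positive z means more ATP and so rescue of galactose-driven cybrid death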); conditions: complex I mutant cybrid cells, 72 h, stronger effect = higher value
# [16] = circadian clock period modulators, cell-based, LOPAC library, luminescence reporter (AID 2774; call rule not given here;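 also: values are relative to mean of DMSO wells on each plate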); conditions: circadian reporter cells, at 7 µM, actives lie on both sides
# [17] = stronger effect = lower value, cell number ratio, induced over uninduced
# [18] = measured here: relative caspase fold change +Dox/-Dox
# [19] = measured here: total cells with miR-34 induction, stronger effect = lower value
# [20] = measured here: total cells without miR-34 induction
# [21] = MELAS cybrid survival, CellTiter-Glo 48 h, stronger effect = higher value
# [22] = Rieske KO mouse fibroblast survival, CellTiter-Glo 72 h
smiles,measurement,setting,value
CC(C)(C)NC[C@H](O)COc1cccc2c1CCCC2=O,survival,[1],3.08 (inactive)
same,parasite load remaining,[2],68.1% (inactive)
same,viability,[2],89.1%
same,nuclear beta-catenin stimulation,[3]; at 10 µM,0% (inactive)
same,nuclear beta-catenin stimulation,"[3]; stimulation, at 2 µM",0.3%
same,insulin secretion stimulation,[4],3.7% (inactive)
same,viability decrease,[5],17.1% (inactive)
same,tube area decrease,[6],1% (inactive)
same,GLP1 secretion stimulation,[7],8.6% (inactive)
same,inhibition of viability,[8],13.8% (inactive)
same,viability decrease (inhibition),[9],-11.3% (inactive)
same,viability decrease (inhibition),[10],2.7% (inactive)
same,fold change,[11]; [17],0.883 (inactive)
same,fold change,[11]; [18],1.03
same,cell count,[11]; [19],9340
same,cell count,[11]; [20],10600
same,z-score,[12]; [21],0.581 (inactive)
same,z-score,[12]; [22],0.045
same,remaining NAD,[13],10 nM (inactive)
same,luciferase signal,[14],88 AU (inactive)
O=C(O)Cc1sc(-c2ccccc2)nc1-c1ccc(Cl)cc1,parasite load remaining,[2],43.2% (inactive)
same,viability,[2],106%
same,nuclear beta-catenin stimulation,[3]; at 10 µM,-0.8% (inactive)
same,nuclear beta-catenin stimulation,"[3]; stimulation, at 2 µM",-0.1%
same,insulin secretion stimulation,[4],3.3% (inactive)
same,viability decrease,[5],18.7% (inactive)
same,tube area decrease,[6],11.7% (inactive)
same,GLP1 secretion stimulation,[7],-0.5% (inactive)
same,inhibition of viability,[8],43.2% (inactive)
same,viability decrease (inhibition),[9],32.4% (inactive)
same,viability decrease (inhibition),[10],16.6% (inactive)
same,fold change,[11]; [17],0.887 (inactive)
same,fold change,[11]; [18],0.944
same,cell count,[11]; [19],10000
same,cell count,[11]; [20],11300
same,z-score,[12]; [21],-0.576 (inactive) and -0.0336 (inactive)
same,z-score,[12]; [22],-0.115 and 0.182
same,z-score,[15],1.28 (inactive)
O=c1[nH]c2ccccc2n1CCCN1CCN(C(c2ccccc2)c2ccccc2)CC1,period change,[16],0.15 h (inactive)
same,parasite load remaining,[2],29.6% (inactive)
same,viability,[2],106%
same,nuclear beta-catenin stimulation,[3]; at 10 µM,2.7% (inactive)
same,nuclear beta-catenin stimulation,"[3]; stimulation, at 2 µM",2%
same,insulin secretion stimulation,[4],1.95% (inactive)
same,viability decrease,[5],72% (active)
same,tube area decrease,[6],20.5% (inactive)
same,GLP1 secretion stimulation,[7],1.4% (inactive)
same,inhibition of viability,[8],76.3% (active)
same,viability decrease (inhibition),[9],110% (active)
same,viability decrease (inhibition),[10],78.8% (active)
same,fold change,[11]; [17],0.906 (inactive)
same,fold change,[11]; [18],1.22
same,cell count,[11]; [19],8130
same,cell count,[11]; [20],8980
same,z-score,[12]; [21],-0.355 (inactive)
same,z-score,[12]; [22],-0.351
same,z-score,[15],-1.56 (inactive)
CCCCN1C[C@H](O)[C@@H](O)[C@H](O)[C@H]1CO,parasite load remaining,[2],45.7% (inactive)
same,viability,[2],77.5%
same,nuclear beta-catenin stimulation,[3]; at 10 µM,2.8% (inactive)
same,nuclear beta-catenin stimulation,"[3]; stimulation, at 2 µM",0.2%
same,insulin secretion stimulation,[4],-1.2% (inactive)
same,viability decrease,[5],-13.2% (inactive)
same,tube area decrease,[6],8.1% (inactive)
same,GLP1 secretion stimulation,[7],-0.1% (inactive)
same,inhibition of viability,[8],-0.5% (inactive)
same,viability decrease (inhibition),[9],23.4% (inactive)
same,viability decrease (inhibition),[10],3.5% (inactive)
same,fold change,[11]; [17],0.88 (inactive)
same,fold change,[11]; [18],0.958
same,cell count,[11]; [19],9280
same,cell count,[11]; [20],10500
same,z-score,[12]; [21],0.308 (inactive)
same,z-score,[12]; [22],-0.247
same,z-score,[15],0.145 (inactive)
NC(CO)(CO)CO,nuclear beta-catenin stimulation,[3]; at 10 µM,1.8% (inactive)
same,nuclear beta-catenin stimulation,"[3]; stimulation, at 2 µM",3.7%
same,insulin secretion stimulation,[4],-0.6% (inactive)
same,viability decrease,[5],-2.3% (inactive)
same,tube area decrease,[6],-6% (inactive)
same,GLP1 secretion stimulation,[7],3.3% (inactive)
same,inhibition of viability,[8],-37% (inactive)
same,viability decrease (inhibition),[9],-8% (inactive)
same,viability decrease (inhibition),[10],2.75% (inactive)
same,fold change,[11]; [17],0.909 (inactive)
same,fold change,[11]; [18],0.61
same,cell count,[11]; [19],8750
same,cell count,[11]; [20],9620
same,z-score,[12]; [21],-0.338 (inactive)
same,z-score,[12]; [22],-0.156
CC(C)(CO)[C@@H](O)C(=O)NCCCO,survival,[1],26.3 (inactive)
same,parasite load remaining,[2],20.9% (inactive) and 97.7% (inactive) and 20.3% (inactive)
same,viability,[2],47.1% and 90.5% and 98.9%
same,nuclear beta-catenin stimulation,[3]; at 10 µM,1.6% (inactive)
same,nuclear beta-catenin stimulation,"[3]; stimulation, at 2 µM",1.3%
same,insulin secretion stimulation,[4],-2.9% (inactive)
same,viability decrease,[5],-4.45% (inactive)
same,tube area decrease,[6],10.3% (inactive)
same,GLP1 secretion stimulation,[7],3.1% (inactive)
same,inhibition of viability,[8],4.3% (inactive)
same,viability decrease (inhibition),[9],100% (active)
same,viability decrease (inhibition),[10],-5.1% (inactive)
same,fold change,[11]; [17],0.883 (inactive) and 0.939 (inactive)
same,fold change,[11]; [18],1.21 and 2.44
same,cell count,[11]; [19],8270 and 12000
same,cell count,[11]; [20],9370 and 12800
same,z-score,[12]; [21],0.185 (inactive)
same,z-score,[12]; [22],0.0963
same,remaining NAD,[13],10 nM (inactive)
O=C(O)Cc1cccc2ccccc12,nuclear beta-catenin stimulation,[3]; at 10 µM,-0.7% (inactive)
same,nuclear beta-catenin stimulation,"[3]; stimulation, at 2 µM",0.6%
same,insulin secretion stimulation,[4],-1.5% (inactive)
same,viability decrease,[5],-6.45% (inactive)
same,tube area decrease,[6],0% (inactive)
same,GLP1 secretion stimulation,[7],1.9% (inactive)
same,inhibition of viability,[8],12.9% (inactive)
same,viability decrease (inhibition),[9],39.8% (inactive)
same,viability decrease (inhibition),[10],-0.4% (inactive)
same,fold change,[11]; [17],0.971 (inactive)
same,fold change,[11]; [18],1.32
same,cell count,[11]; [19],8040
same,cell count,[11]; [20],8280
same,z-score,[12]; [21],0.391 (inactive)
same,z-score,[12]; [22],-0.24
same,z-score,[15],0.46 (inactive)
CC(C)Nc1cccnc1N1CCN(C(=O)c2cc3cc(NS(C)(=O)=O)ccc3[nH]2)CC1,parasite load remaining,[2],42.2% (inactive)
same,viability,[2],102%
same,nuclear beta-catenin stimulation,[3]; at 10 µM,0.8% (inactive)
same,nuclear beta-catenin stimulation,"[3]; stimulation, at 2 µM",-0.4%
same,insulin secretion stimulation,[4],-1.5% (inactive)
same,viability decrease,[5],-11.6% (inactive)
same,tube area decrease,[6],-1.5% (inactive)
same,GLP1 secretion stimulation,[7],2.1% (inactive)
same,inhibition of viability,[8],28.8% (inactive)
same,viability decrease (inhibition),[9],0.9% (inactive)
same,viability decrease (inhibition),[10],-21.2% (inactive)
same,fold change,[11]; [17],0.904 (inactive)
same,fold change,[11]; [18],1.31
same,cell count,[11]; [19],9200
same,cell count,[11]; [20],10200
same,z-score,[12]; [21],0.775 (inactive) and 1.98 (active)
same,z-score,[12]; [22],0.201 and 1.19
same,z-score,[15],0.98 (inactive)
CCOc1ccccc1OCCN[C@H](C)Cc1ccc(OC)c(S(N)(=O)=O)c1,parasite load remaining,[2],30.6% (inactive)
same,viability,[2],71%
same,nuclear beta-catenin stimulation,[3]; at 10 µM,0.2% (inactive)
same,nuclear beta-catenin stimulation,"[3]; stimulation, at 2 µM",3%
same,insulin secretion stimulation,[4],1.6% (inactive)
same,viability decrease,[5],4.2% (inactive)
same,tube area decrease,[6],-2.4% (inactive)
same,GLP1 secretion stimulation,[7],2.3% (inactive)
same,inhibition of viability,[8],4.1% (inactive)
same,viability decrease (inhibition),[9],6.6% (inactive)
same,viability decrease (inhibition),[10],5.8% (inactive)
same,fold change,[11]; [17],0.868 (inactive)
same,fold change,[11]; [18],1.51
same,cell count,[11]; [19],9140
same,cell count,[11]; [20],10500
same,z-score,[12]; [21],-0.622 (inactive)
same,z-score,[12]; [22],-1.24
same,remaining NAD,[13],10 nM (inactive)
same,z-score,[15],-0.32 (inactive)

# Reference: PubChem BioAssay
